The source of these data is PubChem BioAssay (NCATS).

Assay [1] addresses Thyrotropin-releasing hormone receptor (Homo sapiens) (UniProt P34981). In words: qHTS for Small Molecule Agonists and Allosteric Enhancers of Human TRH Receptor: Validation Screen for Agonists (AID 493127;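 active means calcium activation more than 3 SD above the typical response in the agonist read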;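 further: intracellular calcium rise by fluo-8 fluorescence before TRH EC20 addition; 0% is about no effect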). Conditions: TRH receptor agonist cell assay; at 2 µM; stronger effect = higher value. The method, boiled down:
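Cells 2000/well, 10% FCS, 18 h 33.5C/5% CO2 → fluo-8 Ca dye, RT 30 min–1.5 h → FDSS baseline 10 × 1 s → compound added → 230 cycles (1 s/cycle) agonist mode. TRH controls.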
Background: Quantitative high-throughput screening tests each substance at several concentrations.

A short description of assay [2]: Nrf2 qHTS screen for inhibitors: Validation (AID 493153; active means well fitted inhibition curve with a large enough effect in the main read-out, with a control signal flat, not every such curve was filed as active). Particulars: A549 ARE-Fluc reporter, 18-24 h; Potency: luciferase luminescence; viability change: measured here: cytotoxicity max response; luciferase luminescence, at 46.1 µM (top of the series). The essentials:
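Luminescence from an ARE-firefly luciferase reporter in A549 cells gives Nrf2 inhibition; an earlier CellTiter-Fluor fluorescent read flags cytotoxicity. Cells in 5% FBS OPTI-MEM received compound dilution series for 18-24 h at 37°C.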

Assay [3] is described as follows: qHTS for Inhibitors of Cell Surface uPA Generation: Validation Assay (AID 493164). Further: 0% is about no effect. Conditions: mouse cells, plasminogen activation; series mostly up to 38.3 µM. The method, boiled down: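 RAW 264.7 cells (4000/well) were plated overnight, then exposed for 18 h at 37 C, 5% CO2 to compounds in a 7-point 1:5 titration (2.45 nM–38.3 uM final). Intracellular ATP was read by ATP-Lite luminescence.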

Assay [4] has as its target Galactokinase (Homo sapiens) (UniProt P51570). In words: qHTS Validation Assay for Inhibitors of Human Galactokinase (GALK) (AID 493189). Further: 0% is about no effect. Conditions: purified human GALK enzyme activity, qHTS 7-point titration; series mostly up to 57.5 µM. The essentials:
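5 nM GALK / 100 uM galactose / 35 uM ATP, 20 mM HEPES pH8.0, 5 mM MgCl2, 60 mM NaCl, 1 mM DTT, 0.01% BSA (final). RT 1 h; Kinase-Glo Plus luminescence.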

Assay [5] can be described thus: Validation screen for small molecules that induce DNA re-replication in SW480 colon adenocarcinoma cells (AID 504364). Further: 0% is about no effect. Conditions: DNA re-replication phenotype (high-content imaging); series mostly up to 46.1 µM. The method, boiled down: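 250 cells/well; compound pinned in; 48 hr, 37 C, 5% CO2; Hoechst added, 40 min; nuclear fluorescence imaged, 405 ex / 500-530 em; re-replication scored as increase in high-intensity nuclei.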

Assay [6] addresses Peptidyl-prolyl cis-trans isomerase NIMA-interacting 1 (Homo sapiens) (UniProt Q13526). In words: qHTS Validation Assay to Find Inhibitors of Pin1 (AID 504536; active means well fitted inhibition curve with a large enough effect in the polarisation, with a control signal flat, not every such curve was filed as active; the % refers to the polarisation;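 further: 0% = full Pin1 enzyme wells and -100% = no-enzyme wells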). Particulars: Pin1 fluorescence polarization peptide binding assay; series mostly up to 57.5 µM. The method, boiled down: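 Fluorescence polarization competition: compounds (titration) displace HiFluor-488-labeled Pin1-1b peptide from Pin1 (0.3 uM final) in pH 7.5 HEPES buffer with DTT, 10 min at room temperature; %Activity normalized to no-enzyme wells, curves fitted.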

In assay [7] the target is Phosphoglycerate kinase, glycosomal (Trypanosoma brucei brucei) (UniProt P07378). In words: qHTS Validation Assay to Find Inhibitors of Phosphoglycerate Kinase (AID 504547).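 Further: control wells lack PGK and mark full inhibition.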 Particulars: enzymatic PGK inhibition, coupled luminescence read-out; series mostly up to 57.5 µM. The essentials:
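PGK activity was coupled to GAPDH (100nM final), which generates the unstable substrate 1,3-bisphosphoglycerate in-well. Reactions ran 60 minutes at room temperature in 100mM TEA pH 7.6, 5mM MgCl2, 0.01% Tween-20, then Kinase-Glo Plus luminescence was read.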

Assay [8] addresses phosphoglycerate mutase (Leishmania major) (UniProt Q4Q090). Nature of the assay: qHTS Validation Assay to Find Inhibitors of Phosphoglycerate Mutase (AID 504548). Further: on the % scale 0 is the no-effect control and ±100 the full control effect. Conditions: biochemical enzyme activity; series mostly up to 57.5 µM. The essentials: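 Lm PGAM 1.25nM final; 100 mM TEA pH 7.6, 5 mM MgCl2, 0.01% Tween-20; 45 min RT; Kinase-GloPlus, 10 min; end-point luminescence. Enzyme-free wells as negative controls.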

Assay [9] is described as follows: qHTS for Inhibitors of ATXN expression: Validation of Cytotoxic Assay (AID 588349). Further: on the % scale 0 is the no-effect control and ±100 the full control effect. Conditions: cytotoxicity counter-screen for ATXN expression inhibitors, cell viability; series mostly up to 57.1 µM. The essentials:
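Read-out: ATP-based luminescence (CellTiter Glo) reflecting viability of HEK293 cells after 72 hr incubation at 37 degrees C with a concentration series of each compound.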

Assay [10] is described as follows: qHTS for Inhibitors of ATXN expression: Validation (AID 588378). Further: on the % scale 0 is the no-effect control and ±100 the full control effect; nearly all actives have a fitted effect of over 75% in size. Conditions: cell-based ATXN2 expression reporter assay, luminescence; series mostly up to 57.1 µM. The method, boiled down: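 Compounds were pinned onto attached HEK293 cells carrying an ATXN2-firefly luciferase construct and incubated 24 hrs at 37 degrees C. Each well then received a fluorescent viability reagent followed by luciferase substrate for end-point luminescence.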

Assay [11] addresses Ubiquitin carboxyl-terminal hydrolase 1 (Homo sapiens) (UniProt O94782). Nature of the assay: Inhibitors of USP1/UAF1: Pilot qHTS (AID 504865).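 Further: rhodamine fluorescence freed from ubiquitin-rhodamine substrate followed over time; top concentration of the series differs between compounds; on the % scale 0 is the no-effect control and ±100 the full control effect; nearly all actives have a fitted effect of over 35% in size.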 Particulars: purified USP1/UAF1, Ub-rhodamine cleavage fluorescence; series mostly up to 114 µM. The method, boiled down:
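In 50mM HEPES pH 7.8 containing 0.5mM EDTA, 1mM TCEP, 0.1 mg/ml BSA and 0.01% Tween-20, 1nM USP1/UAF1 is exposed to compound for 15 min, then Ub-Rho (150nM final) is added and fluorescence is read over time.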

Assay [12] has as its target Estrogen receptor (Homo sapiens) (UniProt P03372). In words: qHTS assay for small molecule antagonists of estrogen receptor alpha signaling (AID 588513; active means well fitted curve in the direction sought with a large enough effect in the signal ratio, with a control signal flat, not every such curve was filed as active; the % refers to the signal ratio; further: on the % scale 0 is the no-effect control and ±100 the full control effect). Conditions: ER-alpha-UAS-bla HEK293, beta-lactamase ratio, antagonist mode; series mostly up to 76.9 µM. The method, boiled down: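 Fluorescence from CCF4 substrate after 2 h at room temperature gave reporter activity; cells had been exposed to compound and 0.5nM 17-beta-estradiol for 18 h at 37 C. Hill-equation fitting yielded IC50 and maximal response.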

Assay [13] has the same target. Nature of the assay: qHTS assay for small molecule agonists of estrogen receptor alpha signaling (AID 588514; calls by dose curve;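 further: 0% = vehicle only and 100% = reference agonist; nearly all actives have a fitted effect of over 70% in size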). Conditions: ER-alpha-UAS-bla HEK293, beta-lactamase ratio, 18 h; series mostly up to 76.8 µM. The essentials: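 Cells were plated at 5000/well, incubated 4 hrs at 37 C, dosed with compound titration series, incubated 18 hrs at 37 C, loaded with CCF4 dye for 2 hrs at RT, then fluorescence was read.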

Assay [14] in a line: qHTS assay for small molecule antagonists of peroxisome proliferator-activated receptor delta signaling (AID 588535; active means well fitted inhibition curve with a large enough effect in the signal ratio, with a control signal flat, not every such curve was filed as active; the % refers to the signal ratio;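 on max response: cells co-treated with a PPAR-delta agonist as stimulator during compound exposure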). Conditions: HEK293T PPARd-UAS-bla, beta-lactamase FRET ratio, 18 h; 460 nm channel. The method, boiled down:
(§1)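 Antagonist-mode beta-lactamase reporter (GeneBLAzer PPAR-delta-UAS-bla) in HEK293T cells, 2% charcoal/dextran FBS, 4000 cells/well. Compound titrations, 18 h at 37 C; CCF4 ratio read, IC50 and efficacy from Hill fits.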

Assay [15] has as its target Peroxisome proliferator-activated receptor delta (Homo sapiens) (UniProt Q03181). Described as above. Particulars: HEK293T PPARd-UAS-bla, beta-lactamase FRET ratio, 18 h; series mostly up to 76.7 µM. The essentials:
as §1

Records with an inconclusive call do not appear. Active and inactive are the calls of the source. Unless noted, the call rests on the fitted dose curve; in most records, active means well fitted curve in the direction sought with a large enough effect; inconclusive means small, poorly fitted or top-dose-only effect, or another doubt; inactive means no such curve, though single readings can be large; an effect the other way counts as inactive or inconclusive.

Sequence of Peptidyl-prolyl cis-trans isomerase NIMA-interacting 1 (Homo sapiens) (Q13526 whole entry, looked up): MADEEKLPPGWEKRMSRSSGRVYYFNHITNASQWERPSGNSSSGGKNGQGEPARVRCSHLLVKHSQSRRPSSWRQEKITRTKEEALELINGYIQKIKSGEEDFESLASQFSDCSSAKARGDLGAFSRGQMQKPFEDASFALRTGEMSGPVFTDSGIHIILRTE
Sequence of Ubiquitin carboxyl-terminal hydrolase 1 (Homo sapiens) (O94782 whole entry, looked up): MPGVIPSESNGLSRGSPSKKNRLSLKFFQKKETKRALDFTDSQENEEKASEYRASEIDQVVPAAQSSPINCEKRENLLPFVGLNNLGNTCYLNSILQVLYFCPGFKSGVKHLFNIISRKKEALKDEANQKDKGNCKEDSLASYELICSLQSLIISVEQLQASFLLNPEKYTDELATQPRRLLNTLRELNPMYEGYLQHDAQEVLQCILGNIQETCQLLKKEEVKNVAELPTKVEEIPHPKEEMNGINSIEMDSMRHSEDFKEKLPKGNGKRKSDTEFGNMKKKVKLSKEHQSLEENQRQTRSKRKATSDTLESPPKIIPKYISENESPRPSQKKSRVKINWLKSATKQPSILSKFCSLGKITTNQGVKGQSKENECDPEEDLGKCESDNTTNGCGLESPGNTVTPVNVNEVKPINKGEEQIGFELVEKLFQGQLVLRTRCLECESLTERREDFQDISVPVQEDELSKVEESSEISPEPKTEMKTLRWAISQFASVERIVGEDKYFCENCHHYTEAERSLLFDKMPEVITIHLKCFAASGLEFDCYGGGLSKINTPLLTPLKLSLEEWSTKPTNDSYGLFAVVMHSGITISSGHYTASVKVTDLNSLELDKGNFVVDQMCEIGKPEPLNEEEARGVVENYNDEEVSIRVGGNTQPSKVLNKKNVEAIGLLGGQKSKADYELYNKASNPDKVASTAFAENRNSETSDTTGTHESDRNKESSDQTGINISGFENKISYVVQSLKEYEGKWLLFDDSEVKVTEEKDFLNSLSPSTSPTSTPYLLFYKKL
Sequence of Galactokinase (Homo sapiens) (P51570 whole entry, looked up): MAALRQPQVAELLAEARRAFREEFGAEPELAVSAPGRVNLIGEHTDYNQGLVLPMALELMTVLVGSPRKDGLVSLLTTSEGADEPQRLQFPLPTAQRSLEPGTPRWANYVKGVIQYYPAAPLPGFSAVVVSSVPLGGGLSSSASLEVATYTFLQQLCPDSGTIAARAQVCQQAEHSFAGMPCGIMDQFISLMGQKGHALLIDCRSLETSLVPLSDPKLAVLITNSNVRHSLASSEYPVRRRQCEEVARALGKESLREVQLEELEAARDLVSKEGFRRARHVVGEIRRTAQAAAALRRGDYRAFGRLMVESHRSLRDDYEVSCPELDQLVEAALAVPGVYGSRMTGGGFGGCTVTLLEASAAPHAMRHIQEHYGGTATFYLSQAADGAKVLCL
Sequence of Thyrotropin-releasing hormone receptor (Homo sapiens) (P34981 whole entry, looked up): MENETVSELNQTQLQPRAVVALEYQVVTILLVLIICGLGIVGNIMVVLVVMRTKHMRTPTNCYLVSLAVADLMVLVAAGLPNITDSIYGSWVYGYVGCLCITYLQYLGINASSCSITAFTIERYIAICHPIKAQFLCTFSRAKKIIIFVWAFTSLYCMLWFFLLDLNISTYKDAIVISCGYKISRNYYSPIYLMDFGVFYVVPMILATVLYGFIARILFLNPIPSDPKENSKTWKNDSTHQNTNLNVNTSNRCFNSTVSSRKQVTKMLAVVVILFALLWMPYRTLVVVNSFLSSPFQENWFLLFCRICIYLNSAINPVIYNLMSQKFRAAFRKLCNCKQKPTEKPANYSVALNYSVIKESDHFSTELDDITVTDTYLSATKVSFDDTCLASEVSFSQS
Sequence of phosphoglycerate mutase (Leishmania major) (Q4Q090 1-553): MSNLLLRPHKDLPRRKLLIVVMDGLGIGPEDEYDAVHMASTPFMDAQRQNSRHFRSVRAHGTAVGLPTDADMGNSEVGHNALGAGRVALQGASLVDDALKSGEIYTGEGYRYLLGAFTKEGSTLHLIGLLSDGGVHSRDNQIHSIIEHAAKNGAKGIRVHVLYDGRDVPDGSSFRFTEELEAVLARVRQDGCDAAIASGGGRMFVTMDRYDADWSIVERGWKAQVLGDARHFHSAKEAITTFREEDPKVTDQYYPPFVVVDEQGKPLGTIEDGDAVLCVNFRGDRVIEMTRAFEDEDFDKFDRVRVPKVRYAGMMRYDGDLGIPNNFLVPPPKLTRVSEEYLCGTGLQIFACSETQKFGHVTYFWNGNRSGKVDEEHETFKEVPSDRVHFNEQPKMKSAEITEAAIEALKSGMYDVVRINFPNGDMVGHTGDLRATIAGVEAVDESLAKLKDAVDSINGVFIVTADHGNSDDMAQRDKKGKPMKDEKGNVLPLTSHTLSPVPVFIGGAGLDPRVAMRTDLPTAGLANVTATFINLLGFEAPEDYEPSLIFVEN
Sequence of Phosphoglycerate kinase, glycosomal (Trypanosoma brucei brucei) (P07378 whole entry, looked up): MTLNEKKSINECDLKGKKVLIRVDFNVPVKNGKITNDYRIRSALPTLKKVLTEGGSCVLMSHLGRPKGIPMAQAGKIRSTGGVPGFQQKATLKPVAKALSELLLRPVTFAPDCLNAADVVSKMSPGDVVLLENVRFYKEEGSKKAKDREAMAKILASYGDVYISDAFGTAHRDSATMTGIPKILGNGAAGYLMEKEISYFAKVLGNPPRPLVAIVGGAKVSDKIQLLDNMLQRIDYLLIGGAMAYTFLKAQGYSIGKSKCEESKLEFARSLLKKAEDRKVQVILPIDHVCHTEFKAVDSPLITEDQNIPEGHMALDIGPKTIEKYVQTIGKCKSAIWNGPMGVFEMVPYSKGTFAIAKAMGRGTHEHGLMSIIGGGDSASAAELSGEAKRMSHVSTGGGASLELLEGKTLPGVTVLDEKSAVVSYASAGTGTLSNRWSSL
Sequence of Estrogen receptor (Homo sapiens) (P03372 whole entry, looked up): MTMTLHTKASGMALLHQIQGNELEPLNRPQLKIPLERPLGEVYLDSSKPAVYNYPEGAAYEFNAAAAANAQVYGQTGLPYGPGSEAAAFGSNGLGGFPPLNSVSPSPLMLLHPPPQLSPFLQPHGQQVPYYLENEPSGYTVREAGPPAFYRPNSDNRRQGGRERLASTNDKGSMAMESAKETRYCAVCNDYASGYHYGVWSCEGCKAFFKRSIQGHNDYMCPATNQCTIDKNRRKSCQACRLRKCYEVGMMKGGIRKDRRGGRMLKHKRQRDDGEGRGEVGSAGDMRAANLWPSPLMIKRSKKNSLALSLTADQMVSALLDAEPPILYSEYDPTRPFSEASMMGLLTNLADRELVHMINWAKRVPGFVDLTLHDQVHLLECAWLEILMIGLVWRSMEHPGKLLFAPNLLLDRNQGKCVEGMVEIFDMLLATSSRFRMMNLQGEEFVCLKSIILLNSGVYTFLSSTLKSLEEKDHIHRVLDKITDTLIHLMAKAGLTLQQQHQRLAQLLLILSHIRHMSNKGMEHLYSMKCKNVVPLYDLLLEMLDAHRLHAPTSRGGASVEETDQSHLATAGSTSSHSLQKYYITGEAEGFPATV
Sequence of Peroxisome proliferator-activated receptor delta (Homo sapiens) (Q03181 whole entry, looked up): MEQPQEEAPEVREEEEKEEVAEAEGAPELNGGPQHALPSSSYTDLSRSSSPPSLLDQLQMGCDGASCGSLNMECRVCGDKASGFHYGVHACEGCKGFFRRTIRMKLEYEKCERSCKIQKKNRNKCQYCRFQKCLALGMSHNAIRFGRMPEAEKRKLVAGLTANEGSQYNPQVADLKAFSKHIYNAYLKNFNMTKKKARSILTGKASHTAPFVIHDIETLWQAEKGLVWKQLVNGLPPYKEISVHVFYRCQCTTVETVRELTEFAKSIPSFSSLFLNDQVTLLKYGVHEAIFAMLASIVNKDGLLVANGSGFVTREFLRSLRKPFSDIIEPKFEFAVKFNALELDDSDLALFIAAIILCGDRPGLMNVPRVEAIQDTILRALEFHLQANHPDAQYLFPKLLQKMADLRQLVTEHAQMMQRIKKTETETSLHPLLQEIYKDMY

Consider `O=C(CCNNC(=O)c1ccncc1)NCc1ccccc1`, for which, in [1], the activation is 0.188% (inactive). Further, the Potency entry in assay [2], in assay [9] and in assay [10] was “inactive” each time. Moreover, in assay [2], the viability change was -3.76%. Further, the call in assay [3], in assay [4], in [5], in assay [6], in [7] and in [8] was inactive.

As to `c1ccc2c(c1)CCCC2C1=NCCN1` (configuration not stated), the activation in assay [1] was 1.25% (inactive). Moreover, the Potency result in assay [2], in [9] and in [10] was “inactive” in each case. The viability change in assay [2] was -0.882%. The compound was called inactive in assay [3], in [4], in assay [5], in assay [6], in assay [7] and in assay [8].

`NS(=O)(=O)c1cc2c(cc1Cl)NC(C1CC3C=CC1C3)NS2(=O)=O` (configuration not stated): the activation in [1] is -0.25% (inactive). For the same compound, the Potency result in [2], in assay [11], in [9] and in assay [10] was “inactive” throughout. Moreover, the viability change in [2] stood at 12.8%. Also, the compound was called inactive in [3], in assay [4], in assay [5], in [7] and in assay [8].

Turning to `CO[C@@]1(NC(=O)CSCC#N)C(=O)N2C(C(=O)O)=C(CSc3nnnn3C)CS[C@@H]21`, in assay [1], the activation was 1.44% (inactive). Besides, the Potency result in assay [2], in assay [11], in assay [9] and in assay [10] was “inactive” each time. Also, in assay [2], the viability change was determined as 1.13%. Moreover, the outcome in assay [3], in [4], in assay [5], in assay [7] and in assay [8] was inactive.

In the case of `Cc1scc2c1N(C(=O)CN1CCN(C)CC1)c1ccccc1NC2=O`, the activation in assay [1] is 0.5% (inactive). Further, the Potency entry in assay [2] and in [10] was “inactive” throughout. Besides, the viability change in assay [2] was determined as 3.95%. Also, the call in assay [3], in [4], in [5], in assay [6], in [7] and in assay [8] was inactive.

As for `CC(C(=O)O)c1ccc(CC2CCCC2=O)cc1` (configuration not stated), the activation in [1] was 1.56% (inactive). Also, the Potency result in assay [2], in assay [9] and in [10] was “inactive” throughout. Moreover, the viability change in assay [2] was -13.4%. Also, the compound was classed as inactive in [3], in [4], in assay [5], in [6], in assay [7] and in [8].

In the case of `CCN(Cc1ccncc1)C(=O)C(CO)c1ccccc1` (configuration not stated), the activation in [1] is 0.375% (inactive). In addition, the Potency result in [2], in assay [9] and in assay [10] was “inactive” throughout. The viability change in assay [2] was -1.19%. Besides, the compound was called inactive in assay [3], in [4], in assay [5], in assay [6], in [7] and in assay [8].

As for `NC(=O)N1c2ccccc2C=Cc2ccccc21`, the activation in assay [1] is 0.625% (inactive). The Potency result in assay [2], in assay [9], in assay [10] and in [13] was “inactive” throughout. For the same compound, in assay [2], the viability change is -0.0645%. The compound was classed as inactive in assay [3], in assay [4], in assay [5], in assay [6], in [7] and in assay [8]. Also, the result in [12] and in assay [15] was inactive. Moreover, in [14], the max response is 34.8%.

`COCCOC(=O)C1=C(C)NC(C)=C(C(=O)OC(C)C)C1c1cccc([N+](=O)[O-])c1` (configuration not stated): the activation in assay [1] was -5.81% (inactive). The Potency result in assay [2], in assay [11] and in assay [10] was “inactive” in each case. Besides, in assay [2], the viability change worked out at 0.126%. For the same compound, the compound was called inactive in assay [3], in assay [4], in assay [5], in assay [6], in assay [7] and in [8].

Take `CCCCCN(CCCCC)C(=O)C(CCC(=O)O)NC(=O)c1ccc(Cl)c(Cl)c1` (configuration not stated): the activation in [1] was 1% (inactive). For the same compound, the Potency result in assay [2] and in assay [10] was “inactive” throughout. Further, the viability change in assay [2] was 3.55%. Also, the result in assay [3], in [4], in assay [5], in assay [6], in [7] and in [8] was inactive.
